# Cruzain Triton: blocks cruzain activity in presence of Triton detergent; Potency, µM, for the others: max response, negative = inhibition, most hits filed as inhibitors; P25779; actives 0.43% (n = 200,000); purified cruzain, Z-FR-AMC fluorescence, 0.01% Triton; AID 1478;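 note: plate controls were neutral wells for no effect and buffer without enzyme for full effect; nearly all actives have a fitted effect of over 40% in size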
# Target sequence (P25779 123-467 limits assumed): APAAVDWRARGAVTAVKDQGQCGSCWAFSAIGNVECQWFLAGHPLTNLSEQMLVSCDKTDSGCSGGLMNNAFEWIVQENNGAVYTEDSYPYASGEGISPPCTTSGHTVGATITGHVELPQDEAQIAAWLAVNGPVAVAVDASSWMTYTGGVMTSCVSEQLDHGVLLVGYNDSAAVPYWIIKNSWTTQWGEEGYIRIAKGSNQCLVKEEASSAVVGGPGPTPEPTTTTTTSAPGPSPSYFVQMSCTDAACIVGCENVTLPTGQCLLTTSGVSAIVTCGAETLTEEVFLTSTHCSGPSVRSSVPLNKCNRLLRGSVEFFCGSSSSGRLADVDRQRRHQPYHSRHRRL
#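 Detergent-containing arm of a paired screen for aggregation-based inhibition: 0.01% Triton X-100 present. Cruzain at 1.5 nM cleaved 2 uM Z-FR-AMC at pH 5.5 with 5 mM DTT; AMC fluorescence gain over 60 s measured activity.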
# Cruzain inh noDet: inhibitors of Trypanosoma cruzi cruzain without detergent; purified cruzain, Z-FR-AMC fluorescence, no detergent; Potency, µM, without a hit: max response, negative = inhibition, actives largely listed as inhibitors; actives 2.3% (n = 200,000);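 note: plate controls were enzyme without inhibitor for no effect and buffer without enzyme for full effect; nearly all actives have a fitted effect of over 40% in size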
#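 Detergent-free condition (0.00005% Triton X-100) in acetate buffer pH 5.5 with DTT. 1.5 nM enzyme and compound were pre-mixed 15 min, then 2 uM Z-FR-AMC substrate added; reaction progress from fluorescence change between first and third reads (60 s).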
# Numbers without * were called inactive; ? = inconclusive. This is a sample that favours compounds with a hit; in the whole collection about 2.5% have one here. Calls come from the whole dose curve; as a rule, active = well fitted curve in the direction sought with a large enough effect; inconclusive = small, poorly fitted or top-dose-only effect, or another doubt; inactive = no such curve, though single readings can be large; an effect the other way counts as inactive or inconclusive. Potency is the fitted concentration of half-maximal effect.
SMILES,Cruzain Triton,Cruzain inh noDet
Cc1c(NC(=O)c2ccc(Cl)cc2)cc(C(C)C)c(O)c1S(=O)(=O)c1ccc(Cl)cc1,0%,32µM*
Cc1ccc(Cc2cnc(NC(=O)/C(C#N)=C/c3ccc(-c4ccc([N+](=O)[O-])cc4)o3)s2)cc1,1%,2.5µM*
COC(=O)NC(=S)Nc1ccc(Oc2ccc(Cl)cc2)c(Cl)c1,-7%,-7%
CCCSc1nc(-c2ccccc2)[nH]c1S(=O)(=O)c1ccc(C)cc1,-11%,0%
CC(=O)O[C@H]1CC[C@]2(C)C(=CC[C@H]3[C@H]4C[C@H]5O[C@]6(CC[C@H](C)CN6)[C@H](C)[C@@H]5[C@]4(C)CC[C@@H]32)C1,4%,-2%
CCOc1ccc(-c2nnc(SCC(=O)Nc3ccc(C)cc3C)o2)cc1,-4%,2%
O=S(=O)(NCC(c1ccco1)N1CCN(c2ccc(F)cc2)CC1)c1cc(F)ccc1F (stereo unspecified),1%,17%
O=C(Nc1ccc(F)cc1)Nc1ccc(Cl)cn1,2%,-18%
CC(C)c1ccc(N2C(=O)CSC23C(=O)N(C)c2ccccc23)cc1 (stereo unspecified),-4%,-9%
c1ccc(CN2CCC3(CC2)SSC2(CCN(Cc4ccccc4)CC2)SS3)cc1,1%,0%
O=S(=O)(CCC(F)=C(F)F)c1nnnn1C1CCCCC1,1%,-5%
Cc1ccc(NC(=O)c2nc(S(C)(=O)=O)ncc2N(Cc2ccc(C(C)(C)C)cc2)Cc2ccco2)cc1C,0%,-22%
Cc1cc(C)c2c(CC(=O)Nc3c(C(=O)Nc4ccc(Cl)cc4)oc4ccccc34)coc2c1,-2%,-25%
Oc1c(Br)cc2oc3c(c2c1CNCc1ccccc1)CCCC3,-8%,32µM*
CN1C[C@@H](CO)C=C2c3cccc4[nH]cc(c34)CC21 (stereo partly specified),8%,40µM*
Cc1ccccc1NC(=O)COC(=O)c1ccc(CSc2ccc(Cl)cc2)cc1,3%,10µM*
CCc1cccc(-n2c(C)nc3c(cnn3-c3ccc(C)c(C)c3)c2=O)c1,-8%,-7%
CCCCC1CCC(C(=O)N2CC(=O)Nc3ccc(C)cc3C2c2ccc(F)cc2)CC1 (stereo unspecified),-3%,-21%
CC(=O)OC1CC(C)OC(C)O1 (stereo unspecified),-6%,-1%
COc1ccc(CCNC(=O)CCc2c(C)c3cc4c(C)coc4c(C)c3oc2=O)cc1OC,7%,?
COc1ccccc1N1CCN(C(=O)Nc2ccc([N+](=O)[O-])cc2)CC1,-10%,-9%
CN1/C(=C\C(=O)COC(=O)CNC(=O)c2ccc3ccccc3c2)C(C)(C)c2ccccc21,-24%,25µM*
O=C1OCCN1C(=O)[C@H]1[C@H](c2ccc([N+](=O)[O-])cc2)C(c2cccc(Cl)c2)=NN1c1ccccc1,0%,11µM*
CCN1CC=C2C(C#N)=C(N)C(C#N)(C#N)C(CCc3ccccc3)C2C1 (stereo unspecified),14µM*,6.3µM*
CC(=O)Nc1ccc(OC(=O)c2cc3cc(Br)cc(Br)c3oc2=O)cc1,-1%,20µM*
SMILES,Cruzain Triton,Cruzain inh noDet
Cc1ccc(CNC(=O)C(C)n2nc(C)c3sc4ccccc4c3c2=O)cc1 (stereo unspecified),-5%,4µM*
Cc1nn(-c2ccccc2)c(N2CCCCC2)c1/C=N/O,1%,-9%
COc1ccccc1-c1nnc(SCC(=O)c2ccc(Cl)cc2)n1-c1ccccc1,-4%,25µM*
O=C(Nc1ccc(Nc2ccc3c(c2)C(=O)c2ccccc2C3=O)c2c1C(=O)c1ccccc1C2=O)c1ccccc1,2%,11%
COCCN1C(=O)C(CC(=O)Nc2ccc(C(=O)O)cc2)SC1=Nc1ccccc1 (stereo unspecified),0%,0%
ClC1=C(Cl)C2(Cl)C3C4CC(C5OC45)C3C1(Cl)C2(Cl)Cl (stereo unspecified),-2%,1.6µM*
O=S(=O)(c1cccc(F)c1)N1CCC(Oc2ccc(-n3cnnn3)cc2)CC1,-3%,-1%
COC(=O)/C(=C/c1ccco1)NC(=O)c1ccccc1,-11%,7%
CCOc1ccc(NC(=S)/C(=C(\[O-])c2ccc(C)c([N+](=O)[O-])c2)[n+]2ccccc2)cc1,-6%,25µM*
Cc1ccc2occ(CC(=O)Nc3c(C(=O)Nc4ccc(Cl)cc4)oc4ccccc34)c2c1,-2%,10µM*
CCN(CC)c1ccc(C(=O)OCC(=O)Nc2cc3oc4ccccc4c3cc2OC)cc1,-17%,13µM*
CC1=C(c2ccc(C(C)C)cc2)S(=O)(=O)NC1=NCc1ccccc1Br,-3%,8%
COc1ccc(S(=O)(=O)NCCc2sc3nc(-c4ccc(C)cc4)nn3c2C)cc1C,-7%,?
COc1ccc(NC(C)C(=O)N/N=C/c2ccccc2OCc2cccc(Br)c2)cc1 (stereo unspecified),-5%,?
C=CC(=O)OCCOCCOC(=O)C=C,4%,-10%
COc1ccc(Cl)cc1NC(=O)Cn1nc(Cc2ccncc2)c2ccccc2c1=O,-4%,23%
O=C(CN1CCN(CCN2C(=O)c3cccc4cccc(c34)C2=O)CC1)c1ccc(F)cc1,-28%,?
N#C/C(=C\c1ccc(-c2ccc(C(=O)O)cc2)o1)C(=O)Nc1ccccc1C(=O)O,-3%,2%
Cc1cc(C)n(-c2cc(N3CCN(S(=O)(=O)c4ccc(Br)cc4)CC3)ccc2[N+](=O)[O-])n1,-6%,?
O=C(Nc1ncc(Cc2ccccc2Cl)s1)c1ccc([N+](=O)[O-])cc1,-2%,?
C=CCn1c(SCn2nnc3ccccc3c2=O)nc2scc(-c3cccs3)c2c1=O,4%,7.9µM*
O=C1/C(=C/c2ccccc2O)SC(=S)N1Cc1cccnc1,-6%,-3%
Cc1ccc2c(C(=O)CSc3ccccc3)c(C)[nH]c2c1,2%,13µM*
CC(=O)N1CC=C2C(C#N)=C(N)C(C#N)(C#N)C(CCc3ccccc3)C2C1 (stereo unspecified),-4%,7%
CCOC(=O)c1c(NC(=O)/C=C/c2ccc3c(c2)OCO3)sc(C)c1C,3%,2%
SMILES,Cruzain Triton,Cruzain inh noDet
CC(C)(C)c1ccc(C(=O)Nc2ccc(C=C(C#N)C#N)cc2)cc1,-6%,32µM*
CC(C)OCCCNC(=O)c1cc2c(-c3ccc(Cl)cc3)nn(C)c2s1,-5%,?
CC(C)(C)C1CCc2oc3ccc(NS(=O)(=O)c4cc(Cl)ccc4Cl)cc3c2C1 (stereo unspecified),-2%,4µM*
COC(=O)c1cc(OC)c(OC)cc1NC(=O)CN1C(=O)c2ccccc2C1=O,2%,?
Cc1ccc(/C=C/c2onc(C)c2S(=O)(=O)N2CCC(C(=O)N(CCC(C)C)Cc3ccco3)CC2)cc1,0%,-15%
O=C(Nc1ccc(N2CCCCC2)cc1)c1ccccc1,-1%,-6%
Cn1nnnc1SCCCNCc1ccccc1OCc1ccc(F)cc1,-2%,0%
Cc1ccc(Cl)cc1NC(=O)c1ccc(NC(=O)N2CCSc3ncccc32)cc1,-10%,-3%
C/C(=N\NC(=O)CNC(=O)C(c1ccccc1)c1ccccc1)c1ccc(C(C)(C)C)cc1,1%,?
CCOC(=O)c1cc(-c2ccc(F)cc2)n(CCC(=O)Nc2nc3ccc(OC)cc3s2)c1C,-2%,-11%
O=C(CSc1nnc(C2CC2)n1Cc1ccccc1)c1cc2ccccc2o1,-4%,16µM*

# High-throughput results (PubChem)
